In PubChem BioAssay (NCI) one finds growth data, which are given here for 40 molecules.

The panel holds about 83,000 compounds, 20% with a hit somewhere; the sample as a whole holds those more often.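 For each line, cells grew in 96-well plates with the test compound present at a single concentration for 48 hours.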 Calls of active or inactive are those of the source.

In the test the test system is MOLT-4 leukemia. The test is described as follows: NCI-60 one-dose screen, 48 h (100 = growth as untreated, 0 = no growth, -100 = all killed). The note with it: 10 µM unless noted. As to the method:
Growth inhibition of the MOLT-4 human tumor cell line is measured as a screen for anti-cancer activity. Cells are grown in 96 well plates and exposed to the test compound for 48 hours. Compounds are tested at a single concentration, which is 10^-5 M for most compounds. The reported endpoint is percent growth (GI% or GIPRCNT), where numbers from 0 - 100% represent growth inhibition, and numbers from -100% - 0 represent cell death. For example, a value of 40 represents 60% growth inhibition. A value of 0 means no net growth occurred over the course of the experiment. A value of -40 indicates 40% of cells at the beginning of the experiment died by the end of the experiment. A value of -100 means all cells are dead at the end of the experiment.
NCI-60 Human Tumor Cell Lines Screen was performed using the standard one-dose NCI protocol, which is described in more detail at https://dtp.cancer.gov/discovery_development/nci-60/default.htm.
Compounds with GIPRCNT values below 10 were considered active. Activity score was based on GIPRCNT using the following formula: […]
Score is 0 for GIPRCNT values of 100 or above, 50 for GIPRCNT values of 0, and 100 for GIPRCNT values of -100.
Take `O=C(/C=C/c1cccc2ccccc12)c1ccc(NC(=O)c2ccccc2CN2C(=O)c3ccccc3C2=O)cc1`: the growth was 51.2% (inactive). As to `CCc1cccc2c3c(sc12)C(c1ccc(F)cc1)C(C#N)=C(N)O3` (stereo not given), the growth is 17.3% (inactive). In the case of `COc1ccc(C(=O)COC(=O)[C@H](C[Se][Se]C[C@H](NC(=O)c2ccc(Br)cc2F)C(=O)OCC(=O)c2ccc(OC)cc2)NC(=O)c2ccc(Br)cc2F)cc1`, the growth was -1.84% (active). As to `CSc1ncccc1C(=O)OCC(=O)Nc1oc(C)c2c(C)n[nH]c(=O)c12`, the growth was 99.4% (inactive).

As for `C=C1CC[C@H](C(C)C)[C@@H]2[C@H]1[C@H]1CC(=C)[C@@H](O)CC[C@@](C)(O)[C@@H]2O1`, the growth is 119% (inactive). Regarding `COc1ccc(C(=O)/C=C/c2sc(Cl)nc2Cl)cc1`, the growth is 11.6% (inactive).

For the molecule `COc1cc(/C=C2\C(=O)Nc3ccc(Br)cc32)cc(OC)c1OC`, the growth was 63.6% (inactive).

As for `COC(=O)c1ccc2[nH]c(O)c(C(=Nc3ccc(N(C)C(=O)CN4CCN(C)CC4)cc3)c3ccccc3)c2c1`, the growth is 12.1% (inactive). The same measure for `COc1ccc(NC2=C(Br)C(=O)C(C)=C(C)C2=O)cc1`: -9.34% (active); for `CN1C(=O)N(C)C2Nn3c(s/c(=C\c4ccccc4)c3=O)=NC21` (stereo not given): 109% (inactive); for `COc1ccc(OC)c(/C=C2\Oc3cc(OCCN4CCC(Cc5ccccc5)CC4)ccc3C2=O)c1`: 62.4% (inactive).

As to `CC(C)OC(=O)Nc1ccc(-c2nc(-c3cccc(OCCN4CCOCC4)c3)c(-c3ccnc(Br)c3)[nH]2)cc1`, the growth was 0.706% (active).

`NC1=C(c2nn[nH]n2)C(c2ccccc2Cl)c2ccc3ccccc3c2O1` (stereo not given): the growth is 70.9% (inactive). Consider `COc1cc(CCC[P+](c2ccccc2)(c2ccccc2)c2ccccc2)c(OC)c(OC)c1OC`, for which the growth was 57.6% (inactive). As to `O=C(Nc1ccc(Cl)cc1F)c1cc(Cl)ccc1O`, the growth is -42.4% (active). As for `Cc1ccc2c(-c3cc(-c4ccccc4)nc(N)c3C#N)cc(=O)oc2c1`, the growth was 94.5% (inactive). As to `CN1CCN(c2ccc(-c3cc4c(Nc5ccc(F)c(Cl)c5)ncnn4c3)cn2)CC1`, the growth was 93.6% (inactive).

For the molecule `COc1nc2ccccc2cc1-c1nc2c(cnn2-c2ccc(Br)cc2)c(=O)[nH]1`, the growth is 47.7% (inactive). With `O=C(N/N=C/[C@H](O)[C@H](O)[C@H](O)CO)c1ccc(NC(=O)c2cccnc2)cc1` the figure was 109% (inactive); with `Cc1ccc(/C=C(\C#N)n2nc3cccc(F)c3n2)cc1`, 102% (inactive). For `N#Cc1c(Nc2cccc(Cl)c2)sc(C(=O)c2cc3cc(Cl)ccc3o2)c1N`, the growth is 66.6% (inactive). Regarding `COc1cc(C)c(Cc2cnc(N)nc2N)cc1OC`, the growth was 62.6% (inactive). Regarding `Cc1nn(-c2ccccc2)c(-n2ccnc2)c1/C=N/Nc1nc(-c2ccc(F)cc2)cs1`, the growth was 48.3% (inactive).

As for `Cc1c(C(=O)/C=C/Nc2c(Cl)cc(S(N)(=O)=O)cc2Cl)sc2nc3ccccc3n12`, the growth was 106% (inactive). As for `Cc1cc(N2CCCC2)nc(N(CCCNc2ccnc3cc(Cl)ccc23)Cc2ccccn2)n1`, the growth was 46.7% (inactive). Turning to `COc1ccc2sc3c(NCCCNCCO)nc4ccccc4c3c(=O)c2c1`, the growth was 16.4% (inactive). Consider `CCCCCCNC(=O)Oc1ccc(/C(=C(\C)c2ccc(OC)cc2)c2ccc(OCCN3CCCCC3)cc2)cc1`, for which the growth was 41.8% (inactive). `C[C@]12CC[C@@H]3c4cc(OC(F)F)c(OS(N)(=O)=O)cc4CC[C@H]3[C@@H]1CC[C@@H]2O`: the growth was 18.7% (inactive). As for `Cc1ccc(S(=O)(=O)N/N=C/C2(c3ccccc3)CC2)cc1`, the growth is 90.5% (inactive).

As for `O=c1c2cc(C(F)(F)F)ccc2sc2c(NCCCNCCO)nc3ccccc3c12`, the growth was -50.1% (active). With `CCCCCCN(CCCCCC)c1ccc(/C=C2/SC(=O)NC2=O)c(C)c1`, the growth was 75.1% (inactive). `CC(=O)N1N=C(c2ccc(Nc3nc(Nc4ccc(F)cc4)nc(Nc4ccc(Cl)cc4)n3)cc2)CC1c1ccc(Cl)cc1` (stereo not given): the growth is 98.2% (inactive). On to `COc1ccc2sc3c(NCCCN(C)C)nc4ccccc4c3c(=O)c2c1`, for which the growth is -16.2% (active).

On to `NS(=O)(=O)c1ccc(N=Nc2ccc(-c3nn4cc(-c5ccccc5)nc4s3)cc2)cc1`, for which the growth was 105% (inactive). The same measure for `CCOC(=O)c1sc2ncc(-c3ccc(OC)cc3)n2c1C`: 94.5% (inactive); for `c1ccc2cc(C[n+]3ccn(CCCCCCCCCCCCn4cc[n+](Cc5ccc6ccccc6c5)c4)c3)ccc2c1`: -69.7% (active); for `CC(C)c1cc(C(C)C)c(S(=O)(=O)Oc2ccc(NC(=O)c3ccc(Cl)cc3)cc2)c(C(C)C)c1`: 17.6% (inactive). Turning to `CCOC(=O)c1cn2ncnc(Oc3ccc(NC(=O)NCCN4CCOCC4)c(Cl)c3)c2c1C`, the growth is 106% (inactive). The same measure for `COc1c(C2CC(=O)Nc3c2c(C)nn3-c2nc3ccccc3[nH]2)cc2c(c1OC)OCO2` (stereo not given): -12.7% (active); for `COc1ccc(N)c(N)c1`: 96.2% (inactive).
